± gives the standard deviation. Bounds are passed on as bounds.
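Note: 1 nM active piRISC with 0.1 nM target library at 33 °C single turnover.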

The test system of the first experiment is MILI (PIWIL2) piRISC loaded with L1MC piRNA (26 nt). The experiment is described as follows: pre-steady-state target cleavage rate (min^-1); guide: L1MC piRNA 5'p-UAACUAAAUACUAUGCAAGCUGUAGG; MIWI and MILI are mouse PIWI proteins and EfPiwi is from a freshwater sponge; tags in brackets are library labels; higher = faster piRNA-guided slicing of the target. The settings on record: auxiliary factor: 500 nM mouse GTSF1. In short, it runs like this: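 Reactions were run for 0–8 or 0–960 min at 33 °C in HEPES–potassium acetate buffer, combining 1 nM active affinity-purified piRISC with one synthetic guide, […] transcribed, DNA-blocked target RNA library and, in some cases, 500 nM GTSF1 partner protein. Sequencing of uncleaved targets followed, with normalisation to depth and to weakly complementary targets. Three trials were pooled, k3 was capped at 0.0001 min^-1, and the pre-steady-state cleavage rate was taken from a burst-and-steady-state fit.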
For UCCUGGAUGUCCUUGCAUAGUAUUUACUAA, the “pre-steady-state target cleavage rate” value came to 0.0464 ± 0.011.

As for UCCUGGUACAGCUUGGAUAGUAUUUAGAUA, the “pre-steady-state target cleavage rate” value stood at 0.118 ± 0.038.

On to UCCUGGAUCAGCUUGCAUACUAUUUUCAAA, for which the “pre-steady-state target cleavage rate” value turned out to be 0.00818 ± 0.004.

Turning to UCCUGGAUGUCGAUGCAUAGUAUUUAGAUUA, the “pre-steady-state target cleavage rate” value worked out at 0.0599 ± 0.016.

UCCUGGAUGAGCUUCGAUAGUAUUUAGUUA: the “pre-steady-state target cleavage rate” value turned out to be 0.108 ± 0.013.

Consider UCCUGGAUGUCCUAGCAUACUAUUUAGUUA, for which the “pre-steady-state target cleavage rate” value was 0.0115 ± 0.0063.

In the case of UCCUGGAUCAGGAAGCAUAGUAUUUACAAA, the “pre-steady-state target cleavage rate” value amounted to 0.00413 ± 0.0036.

On to UCCUGGAUGUCGUUGACAUAGUAUUUAGUUA, for which the “pre-steady-state target cleavage rate” value amounted to 0.0142 ± 0.0054.

With “UCCUGGAUGUCGAACCAUAGUAUUUAGUUU [g2:g15:cont:t1U]”, the “pre-steady-state target cleavage rate” value is 0.00385 ± 0.0021.

As to UCCUGGAUGAGCUACCAUAGUAUUUAGAAA, the “pre-steady-state target cleavage rate” value is 0.00557 ± 0.0043.

For the sequence UCCUGGAUGUCCUUGCAUAGAAUAUAGUUA, the “pre-steady-state target cleavage rate” value was 0.00487 ± 0.0038.

As to UCCUGGAUGUCCUAGCAUAGUAUUUUGUUA, the “pre-steady-state target cleavage rate” value stood at 0.0105 ± 0.0061.

For the sequence UCCUCCUACAGCUUGCAUAGUUAAUACAAA, the “pre-steady-state target cleavage rate” value worked out at 0.014 ± 0.0056.

Regarding UCCUGGAACAGCUUGCAUAGUAAUUUCAAA, the “pre-steady-state target cleavage rate” value came out at 0.0786 ± 0.026.

As to UCCUGCUACAGCUACCAUAGUAUUUAGAAA, the “pre-steady-state target cleavage rate” value stood at 0.0677 ± 0.021.

On to UCCUGCUACAGCUUGCAUAGUUUUUACUUA, for which the “pre-steady-state target cleavage rate” value worked out at 0.0291 ± 0.0063.

Take UCCUGGAUCAGCUUGCAAUCUAUUUAGUUA: the “pre-steady-state target cleavage rate” value was determined as 0.0116 ± 0.0035.

On to UCCUGGAUCAGCAUGCAUAGUAUUUUCAAA, for which the “pre-steady-state target cleavage rate” value amounted to 0.0716 ± 0.018.

UCCUGGAUGUCCUUGCAUAGUAUUUACAUA: the “pre-steady-state target cleavage rate” value is 0.039 ± 0.013.

Turning to UCCUGGAUGUCCUUGCUUAGUAUUUAGAUA, the “pre-steady-state target cleavage rate” value came to 0.0358 ± 0.0092.

For UCCUGGAUGUCGUUGCAUAGUAUUAAGUUA, the “pre-steady-state target cleavage rate” value amounted to 0.142 ± 0.028.

In the case of UCCUGGAUGUGGUUGCAUAGUAUUUAGAUA, the “pre-steady-state target cleavage rate” value is 0.0485 ± 0.021.

For the sequence UCCUGGUUGAGCUUGCAUAGUAUUUAGAAA, the “pre-steady-state target cleavage rate” value was 0.0925 ± 0.026.

For the sequence UCCUGGAACAGCUUGCUAAGUAUUUAGAAA, the “pre-steady-state target cleavage rate” value was 0.0282 ± 0.01.

Consider UCCUGGUACAGCUUGCAUAGGAUUUAGUUA, for which the “pre-steady-state target cleavage rate” value amounted to 0.00737 ± 0.0052.

UCCUCCUACAGCUUCGUUAGUAUUUAGUAA: the “pre-steady-state target cleavage rate” value came to 0.186 ± 0.026.

For UCCUGCUACAGCUUGCAAUGUAUUUAGAAA, the “pre-steady-state target cleavage rate” value was determined as 0.0407 ± 0.013.

Regarding UCCUGGAACACCUUGCAUAGUAUUUACUUA, the “pre-steady-state target cleavage rate” value was 0.0546 ± 0.018.

Turning to UCCUGCUACAGCUUGCUAUGUAUUUAGAAA, the “pre-steady-state target cleavage rate” value was 0.0133 ± 0.0063.

Consider UCCUGGUACAGCUUGCUUAGUAUUUUGUUA, for which the “pre-steady-state target cleavage rate” value was 0.0736 ± 0.021.

Consider UCCUCCUACAGCUUGCAUAGAUAUUAGAAA, for which the “pre-steady-state target cleavage rate” value is 0.00453 ± 0.0044.

On to UCCUGGAUCAGCUUCGUUAGUAUUUAGUAA, for which the “pre-steady-state target cleavage rate” value came to 0.02 ± 0.0056.

For UCCUGGAACAGCUUGCAAAGUAUUUUCAAA, the “pre-steady-state target cleavage rate” value came to 0.0111 ± 0.0049.

With UCCUGGAUGUCCUUGCAUAGUAUUAUCUUA, the “pre-steady-state target cleavage rate” value worked out at 0.0177 ± 0.0079.

In the case of UCCUGGAUGUCGAAGCGUAGUAUUUAGUUA, the “pre-steady-state target cleavage rate” value was 0.00313 ± 0.0025.

For the sequence UCCUGCUACAGCUUGCUAUGUAUUUAGUAA, the “pre-steady-state target cleavage rate” value came out at 0.0455 ± 0.019.

Consider UCCUGGAUGUGCUUGGAUAGUAUUUUGUUA, for which the “pre-steady-state target cleavage rate” value was 0.0685 ± 0.02.

Still in this experiment, the particulars now being: auxiliary factor: none (no GTSF1).
Take “UCCUGGAUGUCGAACCAUAGUAUUUUCAAA [g6:g15:cont:t1A]”: the “pre-steady-state target cleavage rate” value is less than 0.0001.

For the sequence UCCUGGAUGUCGUUCCUUAGUAUUUAGUUA, the “pre-steady-state target cleavage rate” value is less than 0.0001.

Regarding UCCUGGAUGUCGAACCAUCAGUAUUUAGUUA, the “pre-steady-state target cleavage rate” value is less than 0.0001.

(Values after the supplement of paper PMC10338343.)
